# KCNQ2 pot – KCNQ2 (rat) channel potentiation. O88943. CHO-K1 KCNQ2, FluxOR thallium flux fluorescence; stronger effect = higher value. B-score at 10 µM. 310,000 compounds, 0.54% hits;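 active = fluorescence ratio B-score at least 3 SD of library B-scores, with initial fluorescence B-score within 3 of them, cut at about 5.3 in these data; same plate scores as AID 2156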;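 note: B-score of peak minus minimum over baseline fluorescence ratio after K+ and Tl+ stimulus; positive B-score means potentiation of KCNQ2 with more thallium influx and brighter signal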
# Target sequence (O88943 whole entry, looked up): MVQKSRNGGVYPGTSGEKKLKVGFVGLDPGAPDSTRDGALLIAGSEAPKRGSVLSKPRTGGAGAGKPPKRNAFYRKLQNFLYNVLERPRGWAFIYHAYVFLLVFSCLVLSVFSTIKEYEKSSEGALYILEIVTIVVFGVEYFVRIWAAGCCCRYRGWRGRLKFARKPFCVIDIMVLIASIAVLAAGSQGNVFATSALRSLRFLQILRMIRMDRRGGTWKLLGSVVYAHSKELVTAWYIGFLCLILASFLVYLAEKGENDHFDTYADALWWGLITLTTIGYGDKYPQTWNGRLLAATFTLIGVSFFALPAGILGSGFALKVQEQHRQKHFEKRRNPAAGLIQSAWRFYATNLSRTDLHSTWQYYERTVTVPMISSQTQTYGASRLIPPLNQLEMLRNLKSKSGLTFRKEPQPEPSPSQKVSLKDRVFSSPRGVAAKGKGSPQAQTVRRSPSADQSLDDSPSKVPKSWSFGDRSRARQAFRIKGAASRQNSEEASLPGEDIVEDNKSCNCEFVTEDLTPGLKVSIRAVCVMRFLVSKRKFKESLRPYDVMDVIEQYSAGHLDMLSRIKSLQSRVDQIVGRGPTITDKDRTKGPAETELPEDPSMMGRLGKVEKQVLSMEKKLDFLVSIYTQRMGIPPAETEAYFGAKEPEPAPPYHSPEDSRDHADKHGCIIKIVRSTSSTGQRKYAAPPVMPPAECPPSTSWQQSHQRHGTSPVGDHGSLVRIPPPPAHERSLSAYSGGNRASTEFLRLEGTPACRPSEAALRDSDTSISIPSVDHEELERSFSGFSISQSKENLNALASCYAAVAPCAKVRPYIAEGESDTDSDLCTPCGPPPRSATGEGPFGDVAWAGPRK
# KCNQ2 inh – inhibitors of rat KCNQ2 potassium channel; O88943; CHO-K1 KCNQ2, FluxOR thallium flux, 20 min; stronger effect = lower value; B-score at 10 µM; 310,000 compounds, 1.1% hits;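 active = fluorescence ratio B-score at most minus 3 library SDs, with starting brightness B-score within 2 library SDs, cut at about -5.5 in these data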
# * hit, by the source's call; i = inactive; . = not tested or not shown. Only some compounds are listed: those with a hit (about 1.6% of all), similar ones and a draw of the others.
SMILES,KCNQ2 pot,KCNQ2 inh
Oc1c(Cl)cc(Cl)cc1CNc1nc2ccccc2[nH]1,-6.17,-6.17*
CCCCOc1ccc(Cc2c(O)nc(SC)[nH]c2=O)cc1,0.04,i
O=C(c1ccc(Cl)c(Cl)c1)N1CCC(=O)N(C(COCc2cccc(Cl)c2)Cc2ccccc2)CC1 (centres undefined),-6.19,-6.19*
CCCCNCc1cc(Br)c(OCC(=O)NCc2ccccc2)c(OC)c1,.,i
CC(C)CCNC(=S)Nc1ccc(Br)cc1,5.32*,i
Cc1ccc(NC(=O)CSc2nc(NS(=O)(=O)c3ccccc3)cc(=O)[nH]2)cc1,0.93,i
CC(C)C1OC2c3cccc4cccc(c34)C2N1c1ccccc1 (centres undefined),-5.73,-5.73*
CN1CCN(c2nc(-c3ccc(Cl)cc3Cl)nc3ccccc23)CC1,0.21,i
COc1ccccc1NC(=O)c1ccc2nc(-c3ccccc3)c(-c3ccccc3)nc2c1,-7.07,-7.07*
CC(=O)Nc1ccc(NC(=O)Cn2cnc(S(=O)(=O)N3CCOCC3)c2)cc1,0.77,i
Cc1cc(C)c2sc(N(CCN(C)C)C(=O)c3ccc4ccccc4c3)nc2c1,-5.91,-5.91*
CCOC(=O)CC1(NC(=O)c2cc(COc3c(F)cccc3F)on2)CCCCC1,-5.68,-5.68*
COc1ccccc1N1CCN(C(=O)c2ccccc2N(C)S(=O)(=O)c2ccc(C)cc2)CC1,.,i
O=C(COc1ccc2c(-c3ccccc3)cc(=O)oc2c1)Nc1cccnc1,0.4,i
O=C(c1ccc(CNS(=O)(=O)c2cccc(Cl)c2)cc1)N1CCCCC1,0.2,i
CCCCC1(Cc2ccc([N+](=O)[O-])cc2)C(=O)N(c2ccccc2)N(c2ccccc2)C1=O,-5.97,-5.97*
CCOC(=O)C(CCCCOc1cccc(CC)c1)C(=O)OCC,-5.57,-5.57*
O=C(CCSCc1ccccc1Cl)NC1CCCCC1,.,i
COCCCNC(=O)c1ccc2c(c1)OCO2,.,i
COc1ccc(CNC(=O)C2CCCN(S(=O)(=O)c3ccccc3)C2)cc1 (centres undefined),.,i
CSCCC(NC(=O)c1cccc([N+](=O)[O-])c1)C(=O)O (centres undefined),.,i
COC(=O)c1cccc(OCC(O)Cn2ccnc2)c1 (centres undefined),.,i
Cc1ccc(C(=O)N/N=C(/CC(=O)c2cccs2)C(F)(F)F)cc1,12.8*,i
O=C1NC(c2ccccc2O)Nc2ccccc21 (centres undefined),.,i
O=C(CSc1nnc(-c2ccccc2Cl)o1)N1CCOCC1,.,i
SMILES,KCNQ2 pot,KCNQ2 inh
Cc1cc(C(=O)Nc2ccc3ccccc3c2)oc1C,.,i
COc1ccc(NC(=O)c2ccc(C)cc2)cc1,.,i
CC(=O)c1c(C)[nH]c(C(=O)Nc2nc(-c3ccc(Cl)cc3)cs2)c1C,0.73,i
CCOC(=O)N1CCN(C(=O)CN(c2cccc(OC)c2)S(C)(=O)=O)CC1,.,i
COc1ccc([C@H]2[C@H](C(=O)OC(C)(C)C)N3N=Cc4ccccc4C3C23C(=O)c2ccccc2C3=O)cc1OC (some centres undefined),.,i
O=C(NCC1CCCO1)c1ccc2c(c1)C(=O)N(c1cccc([N+](=O)[O-])c1)C2=O (centres undefined),.,i
CC(=O)c1ccc(N(C(=O)CS(=O)CC(=O)Nc2ccc(F)cc2)C(C(=O)NC2CCCCC2)c2cccs2)cc1 (centres undefined),0.55,i
CCN1CCN(c2c(/C=C3\SC(=S)N(Cc4ccco4)C3=O)c(C)c(C#N)c(=O)n2C)CC1,-7.74,-7.74*
O=c1c2c(-c3cccs3)csc2ncn1-c1ccc(Br)cc1,.,i
S=C(NCc1ccccc1)NC1CCCCC1,1.26,i
COc1ccc(CCNC(=O)CSc2ccc(Br)cc2)cc1OC,.,i
COc1ccc(-n2c(=O)c3c4c(sc3n(CC(=O)NCC3CCCO3)c2=O)CCCC4)c(OC)c1 (centres undefined),.,i
CCn1c(CC(=O)Nc2cccc(Cl)c2Cl)nnc1SCCOc1ccc(OC)cc1,-6.11,-6.11*
CCOc1ccccc1N1CCN(C(=O)c2cn(CC3CCCCC3)nn2)CC1,.,i
COc1ccc(-c2cc(C)no2)cc1S(=O)(=O)N(C)c1ccc(C)c(C)c1,.,i
COc1ccc2c(c1)cc(C(=O)N[C@@H](CCSC)C(=O)N1CCC(C(=O)O)CC1)n2C,0.32,i
Cc1ccc(S(=O)(=O)CC(O)COc2ccc(F)cc2Cl)cc1 (centres undefined),2.59,i
COc1cccc(-n2nnnc2S(C)(=O)=O)c1,-7.78,-7.78*
COc1ccc(C2NC(=O)NC(c3ccccc3)=C2c2nc3ccccc3s2)cc1 (centres undefined),2.04,i
CCOC(=O)C1=C(c2ccccc2)NC(=O)NC1c1ccsc1 (centres undefined),0.9,i
CS(=O)(=O)c1ccc(-n2nnc3ccccc32)c([N+](=O)[O-])c1,.,i
Cc1noc(C)c1CSc1nc2sc(C)c(C)c2c(=O)n1-c1ccccc1,.,i
CC(C)CC1(C(=O)NCCc2c[nH]c3ccccc23)C=CCN1C(=O)c1ccccc1 (centres undefined),-6.39,-6.39*
CC1(C)Cc2c(C#N)c(N3CCCC3)nc(-c3ccco3)c2CO1,-9.09,-9.09*
CC(C)N(Cc1nc(-c2ccc(Cl)cc2)no1)C(=O)C(c1ccccc1)c1ccccc1,-6.21,-6.21*
SMILES,KCNQ2 pot,KCNQ2 inh
O=C(N/N=C(\CC(=O)c1cccs1)C(F)(F)F)c1ccncc1,0.05,i
COC(=O)c1ccc(CN2C(=O)NC(Cc3c[nH]c4ccccc34)C2=O)cc1 (centres undefined),3.03,i
CCN(C(=O)CSc1nnc2c3ccccc3n(CC)c2n1)C1CCS(=O)(=O)C1 (centres undefined),0.29,i
O=C(c1ccccc1)c1ccc(OCCn2cnc3ccccc3c2=O)cc1,0.19,i
Cc1noc(C)c1CSc1ncnc2sc3c(c12)CCCCC3,5.53*,i
Cn1cnc2c1c(=O)n(Cc1ccc(Cl)cc1Cl)c(=O)n2C,0.83,i
CC(=O)c1ccc(-n2c(C)ccc2-c2ccccc2)cc1,.,i
O=C(NCCCSc1ccccc1)c1cc(Br)ccc1O,.,i
COC(=O)C1C/C(=N/NS(=O)(=O)c2ccc(C)cc2)CS1 (centres undefined),.,i
COc1ccc(S(=O)(=O)N(C)CC(=O)NC2CCCCC2)cc1Cl,0.01,i
Cc1cccc(Nc2nc(N)nc(CN3CCN(C)CC3)n2)c1,0.06,i
COc1ccc(NC(=O)CSc2nnc(-c3ccoc3C)n2CCc2ccccc2)cc1,.,i
CCOC(=O)N1CCN(c2nc(N(c3ccccc3)c3ccccc3)nc(-n3ccnc3)n2)CC1,-5.98,-5.98*
CCC(C)c1ccccc1NC(=O)Cc1coc2cc3c(cc12)CCC3 (centres undefined),7.67*,i
Clc1ccccc1-c1nnc2n1-c1ccccc1SC2,.,i
CC(C)Cc1nnc(NC(=O)c2ccc3c(=O)n4c(nc3c2)CCC4)s1,0.36,i

# Assay outcomes deposited in PubChem by Johns Hopkins Ion Channel Center.
